# Inconclusive results are not listed. Some structures have more than one record in an assay (separate samples or runs), and their calls can disagree. The source made the active and inactive calls. Rule for the calls, unless noted: active = hit-call score of the fitted dose curve at least 0.9, where 1 is the maximum; inconclusive = response in the unintended direction; inactive = score below 0.9.
# Legend:
# [1] = target: Retinoic acid receptor RXR-alpha (Homo sapiens) (UniProt P19793); experiment: OT_NURR1_NURR1RXRa_0480: Odyssey Thera (OT) 8-hour HEK293T Protein Complementation Assay for Nurr1/retinoid X receptor (RXR) (AID 2283385)
# Outline: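 Read-out: fluorescence from protein-fragment complementation between Nurr1 and RXRα in human HEK293T cells, 8 h after dosing. DMSO served as negative control; increased signal counted as activity.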
# [2] = target: Retinoic acid receptor RXR-alpha (Homo sapiens) (UniProt P19793); experiment: OT_NURR1_NURR1RXRa_1440: Odyssey Thera (OT) 24-hour HEK293T Protein Complementation Assay for Nurr1/retinoid X receptor (RXR) (AID 2283386)
# Outline: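 Fluorescence PCA read-out; HEK293T; 24 h post-dose; bait/prey fused to reporter fragments; gain-of-signal fit vs DMSO negative control.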
# [3] = target: Peroxisome proliferator-activated receptor gamma (Homo sapiens) (UniProt P37231); experiment: OT_PPARg_PPARgSRC1_0480: Odyssey Thera (OT) 8-hour Protein-Complementation Assay for Peroxisome Proliferator-activated Receptor Gamma / SRC-1 Co-activator (AID 2283387);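 note: nuclear to cytoplasmic split Venus YFP fluorescence ratio reporting PPARg SRC-1 interaction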
# Outline: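 HEK293T transiently transfected with PPARg and SRC-1 fused to Venus YFP fragments, compounds 8 h at 37C. Fixed, Draq5-stained cells imaged; nuclear/cytoplasmic 488 nm fluorescence ratio over at least 350 cells per image; gain fitted versus DMSO.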
# [4] = target: Peroxisome proliferator-activated receptor gamma (Homo sapiens) (UniProt P37231); experiment: OT_PPARg_PPARgSRC1_1440: Odyssey Thera (OT) 24-hour Protein-Complementation Assay for Peroxisome Proliferator-activated Receptor Gamma/ SRC-1 Co-activator (AID 2283388)
# Outline: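 Readout: nuclear-to-cytoplasmic 488 nm fluorescence ratio, ≥350 cells per image, 8 images per well, after 24 h compound exposure of HEK293T expressing PPARg/SRC-1 split-YFP fusions. Activity fitted in positive direction against DMSO.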
# [5] = CEETOX_H295R_11DCORT: CeeTox H295R High-throughput Steroidogenesis Assay for 11-Deoxycortisol (11DCORT) (AID 2283432; active = hit-call score of the fitted dose curve at least 0.9, where 1 is the maximum; inactive = score below 0.9;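 for AC50: 11-deoxycortisol secreted into the medium measured by LC-MS/MS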); details: actives raise or lower the signal
# Outline: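 H295R cells prestimulated 48 h with 10 uM forskolin, then exposed 48 h to chemical in 0.1% DMSO. 11-Deoxycortisol in medium quantified by HPLC-MS/MS after MTBE extraction; bidirectional fit versus DMSO. MTT viability read in same wells.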
# [6] = CEETOX_H295R_OHPREG: CeeTox H295R High-throughput Steroidogenesis Assay for OH-Pregnenolone (OHPREG) (AID 2283434; active = hit-call score of the fitted dose curve at least 0.9, where 1 is the maximum; inactive = score below 0.9); details: actives raise or lower the signal
# Outline: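 Secreted 17alpha-hydroxypregnenolone measured by HPLC-MS/MS after liquid-liquid extraction. Human adrenal H295R cells received 48 h forskolin (10 uM) stimulation before 48 h chemical exposure at 0.1% final DMSO; MTT viability in same wells; bidirectional fit against DMSO.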
# [7] = CEETOX_H295R_OHPROG: CeeTox H295R High-throughput Steroidogenesis Assay for OH-Progesterone (OHPROG) (AID 2283435; active = hit-call score of the fitted dose curve at least 0.9, where 1 is the maximum; inactive = score below 0.9;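 for AC50: 17alpha-hydroxyprogesterone secreted into medium measured by HPLC-MS/MS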); details: actives raise or lower the signal
# Outline: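 HPLC-MS/MS quantification of 17alpha-hydroxyprogesterone secreted by H295R cells after 48 h chemical exposure, following 48 h 10 uM forskolin prestimulation. Gain or loss of signal fitted relative to DMSO. Viability checked by MTT in the same wells.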
# [8] = CEETOX_H295R_CORTIC: CeeTox H295R High-throughput Steroidogenesis Assay for Corticosterone (CORTIC) (AID 2283437; active = hit-call score of the fitted dose curve at least 0.9, where 1 is the maximum; inactive = score below 0.9); details: actives raise or lower the signal
# Outline: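 Medium corticosterone was quantified by tandem mass spectrometry following 48 hours of chemical exposure (0.1% DMSO) in human H295R cells previously stimulated 48 hours with 10 uM forskolin. Viability checked by MTT; chemicals diluted and retested when viability fell below 70%.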
# [9] = CEETOX_H295R_CORTISOL: CeeTox H295R High-throughput Steroidogenesis Assay for Cortisol (AID 2283438; active = hit-call score of the fitted dose curve at least 0.9, where 1 is the maximum; inactive = score below 0.9;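 note: cortisol secreted into medium quantified by LC-MS/MS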); details: actives raise or lower the signal
# Outline: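 Read-out: cortisol in culture medium by reverse-phase C18 HPLC with ESI-positive tandem MS, after MTBE liquid-liquid extraction. Cells: human adrenal H295R, forskolin-primed (10 uM, 48 h) before 48 h chemical exposure in 0.1% DMSO.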
# [10] = CEETOX_H295R_DOC: CeeTox H295R High-throughput Steroidogenesis Assay for DOC (AID 2283439; active = hit-call score of the fitted dose curve at least 0.9, where 1 is the maximum; inactive = score below 0.9); details: actives raise or lower the signal
# Outline: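 Human adrenocortical H295R cells, passages up to 10, received 10 uM forskolin for 48 h before chemical addition. After another 48 h exposure in 0.1% DMSO, secreted DOC was measured by LC-MS/MS, with gain or loss fitted against DMSO controls.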
# [11] = CEETOX_H295R_ESTRADIOL: CeeTox H295R High-throughput Steroidogenesis Assay for Estradiol (AID 2283440; active = hit-call score of the fitted dose curve at least 0.9, where 1 is the maximum; inactive = score below 0.9;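 note: estradiol secreted into medium quantified by LC-MS/MS after dansyl derivatisation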); details: actives raise or lower the signal
# Outline: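 H295R, 48 h forskolin (10 uM) prestim → 48 h compound, 0.1% DMSO final. Estradiol in medium: MTBE extraction, dansyl chloride derivatization, LC-MS/MS. Fit bidirectional vs DMSO baseline; MTT viability in same wells.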
# [12] = CEETOX_H295R_ESTRONE: CeeTox H295R High-throughput Steroidogenesis Assay for Estrone (AID 2283441; active = hit-call score of the fitted dose curve at least 0.9, where 1 is the maximum; inactive = score below 0.9;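 note: estrone secreted into medium measured by LC-MS/MS after dansyl derivatization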); details: actives raise or lower the signal
# Outline: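 Forskolin-stimulated H295R cells are treated 48 h with chemical, and estrone in the medium is measured by LC-MS/MS. Activity is fitted in both directions relative to DMSO controls, with chemicals diluted until MTT viability reaches at least 70%.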
# [13] = CEETOX_H295R_PROG: CeeTox H295R High-throughput Steroidogenesis Assay for Progesterone (PROG) (AID 2283442; active = hit-call score of the fitted dose curve at least 0.9, where 1 is the maximum; inactive = score below 0.9); details: actives raise or lower the signal
# Outline: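 Progesterone read-out: HPLC-MS/MS on MTBE extracts of conditioned medium after 48 h chemical exposure of forskolin-primed (10 uM, 48 h) H295R cells. Gain or loss of signal was fitted relative to DMSO baseline.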
# [14] = read-out: Tumor necrosis factor receptor superfamily member 6 (Homo sapiens) (UniProt P25445); experiment: LTEA_HepaRG_FAS: Life Technologies and Expression Analysis (LTEA) Assay for Fas cell surface death receptor (FAS) using HepaRG (AID 2283447; active = hit-call score of the fitted dose curve at least 0.9, where 1 is the maximum; inactive = score below 0.9); details: mRNA level, 48 h; actives raise or lower the signal
# Outline: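 FAS transcript level was measured by TaqMan qRT-PCR against three housekeeping genes after 48 h chemical exposure. Cells were HepaRG, 0.5% DMSO vehicle, with a top concentration of 100 uM and half-log dilutions over eight points, in duplicate.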
# [15] = read-out: Fatty acid synthase (Homo sapiens) (UniProt P49327); experiment: LTEA_HepaRG_FASN: Life Technologies and Expression Analysis (LTEA) Assay for Fatty Acid Synthase (FASN) using HepaRG (AID 2283448; active = hit-call score of the fitted dose curve at least 0.9, where 1 is the maximum; inactive = score below 0.9;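 for AC50: differentiated human HepaRG liver cells in serum-free induction medium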); details: mRNA level, 48 h; actives raise or lower the signal
# Outline: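 HepaRG, 48 h exposure, 8-pt half-log series top 100 uM, 0.5% DMSO vehicle, duplicates. Readout: FASN transcript by Fluidigm qRT-PCR; housekeeping-normalized; bidirectional curve fit vs DMSO baseline.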
# [16] = read-out: Cyclin D2 (CCND2), CCND2 (gene 894); experiment: LTEA_HepaRG_CCND2: Life Technologies and Expression Analysis (LTEA) Assay for Cyclin D2 (CCND2) using HepaRG (AID 2283449; active = hit-call score of the fitted dose curve at least 0.9, where 1 is the maximum; inactive = score below 0.9); details: mRNA level, 48 h; actives raise or lower the signal
# Outline: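 CCND2 transcript levels, quantified by qRT-PCR and normalised to three housekeeping genes, were fitted bidirectionally against 0.5% DMSO. HepaRG cultures were dosed 48 h in duplicate with an 8-point half-log series up to 100 uM.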
# [17] = read-out: Cyclin Dependent Kinase Inhibitor 1A (CDKN1A), CDKN1A (gene 1026); experiment: LTEA_HepaRG_CDKN1A: Life Technologies and Expression Analysis (LTEA) Assay for Cyclin Dependent Kinase Inhibitor 1A (CDKN1A) using HepaRG (AID 2283450; active = hit-call score of the fitted dose curve at least 0.9, where 1 is the maximum; inactive = score below 0.9); details: mRNA level, 48 h; actives raise or lower the signal
# Outline: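 HepaRG, 48 h dosing, 8-pt half-log series from 100 uM top, 0.5% DMSO vehicle, duplicates. Readout: TaqMan qRT-PCR of CDKN1A transcript, housekeeping-normalized (ACTB, GAPDH, POLR2A). Up/down curve fit relative to DMSO.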
# [18] = target: Bile acid receptor (Homo sapiens) (UniProt Q96RI1); experiment: OT_FXR_FXRSRC1_1440: Odyssey Thera (OT) 24-hour HEK293T Protein-Complementation Assay for Farnesoid X receptor/SRC-1 Co-activator (AID 2283384)
# Outline: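 Fluorescence readout, 24 h post-dose, HEK293T; FXR and SRC-1 fused to complementary reporter fragments, association reconstitutes signal. Positive-direction fit vs DMSO baseline.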
# [19] = read-out: Cyclin D1 (CCND1), CCND1 (gene 595); experiment: LTEA_HepaRG_CCND1: Life Technologies and Expression Analysis (LTEA) Assay for Cyclin D1 (CCND1) using HepaRG (AID 2283451; active = hit-call score of the fitted dose curve at least 0.9, where 1 is the maximum; inactive = score below 0.9); details: mRNA level, 48 h; actives raise or lower the signal
# Outline: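 qRT-PCR (Fluidigm 96.96 array) read-out of transcript level, housekeeping-normalized (ACTB/GAPDH/POLR2A). HepaRG cells, 48 h chemical exposure, 8-point half-log series from 100 uM, 0.5% DMSO vehicle; gain or loss relative to DMSO baseline.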
# [20] = CEETOX_H295R_ANDR: CeeTox H295R High-throughput Steroidogenesis Assay for Androstenedione (ANDR) (AID 2283436; active = hit-call score of the fitted dose curve at least 0.9, where 1 is the maximum; inactive = score below 0.9); details: actives raise or lower the signal
# Outline: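 Medium from 48 h chemical-treated H295R adrenal cells was extracted with MTBE and androstenedione measured by LC-MS/MS. Activity was fit in both directions relative to DMSO. Cytotoxic concentrations were re-tested after dilution until MTT viability reached ≥70%.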
# Fatty acid synthase (Homo sapiens), sequence (P49327 whole entry, looked up): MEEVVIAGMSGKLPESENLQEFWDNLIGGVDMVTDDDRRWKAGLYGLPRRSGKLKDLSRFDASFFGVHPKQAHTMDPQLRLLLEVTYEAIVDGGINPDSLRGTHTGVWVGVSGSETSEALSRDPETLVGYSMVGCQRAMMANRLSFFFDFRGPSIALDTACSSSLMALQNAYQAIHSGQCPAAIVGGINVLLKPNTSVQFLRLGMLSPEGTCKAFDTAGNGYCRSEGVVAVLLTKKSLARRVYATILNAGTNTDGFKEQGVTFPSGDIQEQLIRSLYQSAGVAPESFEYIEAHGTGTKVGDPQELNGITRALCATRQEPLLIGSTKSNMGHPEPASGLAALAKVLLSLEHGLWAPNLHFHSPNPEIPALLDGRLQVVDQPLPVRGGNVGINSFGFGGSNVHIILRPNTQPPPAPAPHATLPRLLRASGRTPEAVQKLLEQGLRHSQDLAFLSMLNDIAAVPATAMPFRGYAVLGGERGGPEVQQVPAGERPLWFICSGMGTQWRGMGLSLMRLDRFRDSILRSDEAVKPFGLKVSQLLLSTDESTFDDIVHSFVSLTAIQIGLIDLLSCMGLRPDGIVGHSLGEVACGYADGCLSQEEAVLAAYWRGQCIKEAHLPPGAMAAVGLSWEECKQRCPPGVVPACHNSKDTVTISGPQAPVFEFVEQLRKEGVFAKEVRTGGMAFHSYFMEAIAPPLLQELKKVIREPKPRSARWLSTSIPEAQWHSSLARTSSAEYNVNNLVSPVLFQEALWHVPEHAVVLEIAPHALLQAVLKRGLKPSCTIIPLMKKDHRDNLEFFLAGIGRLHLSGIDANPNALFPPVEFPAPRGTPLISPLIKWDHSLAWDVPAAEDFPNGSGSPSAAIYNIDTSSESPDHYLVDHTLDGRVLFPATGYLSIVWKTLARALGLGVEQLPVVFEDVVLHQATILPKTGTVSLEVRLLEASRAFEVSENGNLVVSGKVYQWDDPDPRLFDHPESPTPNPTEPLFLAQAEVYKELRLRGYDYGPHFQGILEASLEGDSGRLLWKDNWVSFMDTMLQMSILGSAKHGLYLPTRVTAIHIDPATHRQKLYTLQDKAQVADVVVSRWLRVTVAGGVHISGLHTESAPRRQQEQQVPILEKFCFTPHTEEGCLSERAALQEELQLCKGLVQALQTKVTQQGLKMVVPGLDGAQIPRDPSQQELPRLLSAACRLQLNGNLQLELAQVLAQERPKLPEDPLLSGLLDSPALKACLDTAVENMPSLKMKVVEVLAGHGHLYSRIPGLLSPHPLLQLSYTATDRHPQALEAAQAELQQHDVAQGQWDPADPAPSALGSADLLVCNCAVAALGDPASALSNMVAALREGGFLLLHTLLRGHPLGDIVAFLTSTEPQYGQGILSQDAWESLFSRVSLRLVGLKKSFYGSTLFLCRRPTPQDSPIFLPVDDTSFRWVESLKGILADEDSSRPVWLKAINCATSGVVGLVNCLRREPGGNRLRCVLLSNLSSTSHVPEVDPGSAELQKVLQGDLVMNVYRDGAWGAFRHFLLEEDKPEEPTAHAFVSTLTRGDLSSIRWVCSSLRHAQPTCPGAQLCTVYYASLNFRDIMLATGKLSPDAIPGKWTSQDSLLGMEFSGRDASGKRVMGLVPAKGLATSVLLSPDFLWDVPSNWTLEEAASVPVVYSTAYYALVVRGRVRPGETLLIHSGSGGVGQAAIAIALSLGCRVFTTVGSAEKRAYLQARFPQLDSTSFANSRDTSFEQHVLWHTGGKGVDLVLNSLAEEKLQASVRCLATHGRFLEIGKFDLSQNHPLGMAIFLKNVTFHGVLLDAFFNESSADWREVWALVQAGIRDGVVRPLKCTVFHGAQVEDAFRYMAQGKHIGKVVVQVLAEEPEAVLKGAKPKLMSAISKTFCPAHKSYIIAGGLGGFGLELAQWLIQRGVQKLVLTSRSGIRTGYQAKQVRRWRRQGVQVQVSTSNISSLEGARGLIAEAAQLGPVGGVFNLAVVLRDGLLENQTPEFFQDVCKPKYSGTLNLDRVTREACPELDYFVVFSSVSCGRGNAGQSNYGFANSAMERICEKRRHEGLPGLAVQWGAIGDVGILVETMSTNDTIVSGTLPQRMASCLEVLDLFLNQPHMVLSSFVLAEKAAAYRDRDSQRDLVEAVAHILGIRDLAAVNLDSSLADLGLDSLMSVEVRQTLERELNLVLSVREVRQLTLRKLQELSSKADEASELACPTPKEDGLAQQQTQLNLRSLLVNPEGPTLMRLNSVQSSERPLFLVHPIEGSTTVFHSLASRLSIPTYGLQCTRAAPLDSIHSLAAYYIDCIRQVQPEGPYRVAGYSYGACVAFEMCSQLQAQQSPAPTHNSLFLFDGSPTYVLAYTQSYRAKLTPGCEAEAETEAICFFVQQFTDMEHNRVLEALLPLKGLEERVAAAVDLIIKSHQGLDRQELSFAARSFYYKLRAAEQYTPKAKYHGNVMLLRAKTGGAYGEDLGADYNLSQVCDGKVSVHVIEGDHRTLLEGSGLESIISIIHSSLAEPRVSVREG
# Retinoic acid receptor RXR-alpha (Homo sapiens), sequence (P19793 whole entry, looked up, the tested form may be a part): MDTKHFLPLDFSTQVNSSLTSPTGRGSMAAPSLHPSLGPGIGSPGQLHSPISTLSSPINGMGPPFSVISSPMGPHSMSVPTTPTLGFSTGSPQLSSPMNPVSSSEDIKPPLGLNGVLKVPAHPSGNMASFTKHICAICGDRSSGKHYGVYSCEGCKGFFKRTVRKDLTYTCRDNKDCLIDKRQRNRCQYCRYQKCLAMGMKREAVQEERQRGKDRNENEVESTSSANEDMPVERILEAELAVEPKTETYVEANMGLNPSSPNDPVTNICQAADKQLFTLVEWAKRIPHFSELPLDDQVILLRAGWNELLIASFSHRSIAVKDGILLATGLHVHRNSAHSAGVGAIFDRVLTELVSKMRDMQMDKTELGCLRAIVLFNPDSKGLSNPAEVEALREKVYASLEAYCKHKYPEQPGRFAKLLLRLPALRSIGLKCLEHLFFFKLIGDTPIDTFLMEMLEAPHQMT
# Bile acid receptor (Homo sapiens), sequence (Q96RI1 whole entry, looked up, the tested form may be a part): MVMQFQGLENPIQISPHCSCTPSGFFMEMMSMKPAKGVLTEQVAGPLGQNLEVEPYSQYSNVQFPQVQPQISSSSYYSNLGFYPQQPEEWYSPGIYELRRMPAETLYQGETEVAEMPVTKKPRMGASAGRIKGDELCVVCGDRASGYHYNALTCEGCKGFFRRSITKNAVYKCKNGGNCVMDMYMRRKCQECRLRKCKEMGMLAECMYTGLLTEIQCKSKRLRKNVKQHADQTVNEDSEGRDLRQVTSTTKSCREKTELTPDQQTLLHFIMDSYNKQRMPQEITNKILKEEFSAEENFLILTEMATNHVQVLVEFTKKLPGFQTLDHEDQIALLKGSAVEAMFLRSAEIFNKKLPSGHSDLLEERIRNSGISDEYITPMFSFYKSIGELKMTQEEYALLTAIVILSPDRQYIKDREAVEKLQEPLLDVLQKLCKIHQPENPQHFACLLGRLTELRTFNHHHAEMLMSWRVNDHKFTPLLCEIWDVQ
# Peroxisome proliferator-activated receptor gamma (Homo sapiens), sequence (P37231 whole entry, looked up, the tested form may be a part): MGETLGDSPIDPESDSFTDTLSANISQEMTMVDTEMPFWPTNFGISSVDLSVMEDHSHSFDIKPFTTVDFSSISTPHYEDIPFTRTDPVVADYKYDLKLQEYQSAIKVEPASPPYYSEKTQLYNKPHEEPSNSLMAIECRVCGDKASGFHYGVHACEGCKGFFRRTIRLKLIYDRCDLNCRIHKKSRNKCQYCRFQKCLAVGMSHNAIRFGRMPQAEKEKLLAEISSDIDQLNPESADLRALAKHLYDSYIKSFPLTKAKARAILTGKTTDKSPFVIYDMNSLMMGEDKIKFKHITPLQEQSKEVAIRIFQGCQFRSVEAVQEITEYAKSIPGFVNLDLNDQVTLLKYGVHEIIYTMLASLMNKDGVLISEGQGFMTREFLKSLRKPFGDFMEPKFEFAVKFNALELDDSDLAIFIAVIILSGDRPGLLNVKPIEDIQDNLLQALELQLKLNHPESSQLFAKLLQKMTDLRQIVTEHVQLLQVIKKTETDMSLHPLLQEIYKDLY
structure (smiles),measurement,setting,value
OC12N=C(c3ccccc3)SC1Cc1cc(Cl)ccc12 (stereo not given),outcome,[1],inactive
same,AC50,[2],30 µM (active)
same,outcome,[3],inactive
same,outcome,[4],inactive
same,AC50,[5],32.8 µM (active)
same,outcome,[6],inactive
same,outcome,[7],inactive
same,AC50,[8],17.7 µM (active)
same,AC50,[9],28.5 µM (active)
same,AC50,[10],17.6 µM (active)
same,outcome,[11],inactive
same,outcome,[12],inactive
same,outcome,[13],inactive
same,outcome,[14],inactive
same,AC50,[15],2.18 µM (active)
same,outcome,[16],inactive
same,outcome,[17],inactive
CC/C(=C(/CC)c1ccc(O)cc1)c1ccc(O)cc1,outcome,[18],inactive
same,outcome,[1],inactive
same,outcome,[2],inactive
same,AC50,[14],50 µM (active)
COc1cccc([C@H](O)C2CCN(CCc3ccc(F)cc3)CC2)c1OC,outcome,[1],inactive
same,outcome,[2],inactive
same,outcome,[3],inactive
same,outcome,[4],inactive
same,AC50,[5],27 µM (active)
same,AC50,[6],1.81 µM (active)
same,AC50,[7],19.7 µM (active)
same,AC50,[8],1.22 µM (active)
same,outcome,[9],inactive
same,AC50,[10],9.1 µM (active)
same,outcome,[11],inactive
same,outcome,[12],inactive
same,AC50,[13],0.405 µM (active)
same,outcome,[14],inactive
same,outcome,[16],inactive
same,outcome,[19],inactive
CCCCOC(=O)c1ccc(O)cc1,outcome,[1],inactive
same,outcome,[2],inactive
same,outcome,[3],inactive
same,outcome,[4],inactive
same,outcome,[5],inactive
same,outcome,[6],inactive
same,AC50,[7],5 µM (active)
same,outcome,[20],inactive
same,outcome,[8],inactive
same,outcome,[9],inactive
same,outcome,[10],inactive
same,AC50,[13],3.6 µM (active)
same,outcome,[14],inactive
same,outcome,[17],inactive
C[C@]12CC[C@@H]3c4ccc(O)cc4CC[C@H]3[C@@H]1CCC2=O,outcome,[1],inactive
same,AC50,[2],32.1 µM (active)
same,outcome,[2],inactive
same,AC50,[6],1.6 µM (active)
same,AC50,[13],0.849 µM (active)
same,outcome,[14],inactive
same,outcome,[15],inactive
same,outcome,[16],inactive
same,outcome,[17],inactive
c1ccc2n[nH]nc2c1,outcome,[1],inactive
same,outcome,[2],inactive
same,outcome,[3],inactive
same,outcome,[4],inactive
same,outcome,[14],inactive
same,outcome,[16],inactive
CCCCCCCCOC(=O)c1cc(O)c(O)c(O)c1,outcome,[1],inactive
same,AC50,[2],68.5 µM (active)
same,outcome,[2],inactive
same,outcome,[3],inactive
same,outcome,[4],inactive
same,outcome,[5],inactive
same,outcome,[6],inactive
same,outcome,[7],inactive
same,outcome,[9],inactive
same,AC50,[10],5 µM (active)
same,outcome,[11],inactive
same,outcome,[12],inactive
same,AC50,[13],2.44 µM (active)
same,outcome,[14],inactive
same,outcome,[15],inactive
same,outcome,[16],inactive
same,outcome,[17],inactive
CC[C@@H]1C[C@H](N(Cc2cc(C(F)(F)F)cc(C(F)(F)F)c2)C(C)=O)c2cc(C(F)(F)F)ccc2N1C(=O)OC(C)C,outcome,[1],inactive
same,outcome,[2],inactive
same,outcome,[3],inactive
same,outcome,[4],inactive
same,outcome,[14],inactive
same,outcome,[16],inactive
same,outcome,[17],inactive

# Reference: PubChem BioAssay (EPA / NIEHS)
